Measurements reported in PubChem BioAssay AID1159580 (chemical genetic matrix, 2015).
In all, about 5,500 compounds went through this assay and about 2,000 (36%) were called active. Not shown: some 18% with an inconclusive outcome. No stated cut-off is given here; in the data, active means normalized growth mostly below about 0.91 (no sharp cut-off); inconclusive means no clear call, values can overlap the other calls; inactive means mostly above about 0.92. The list shows a part of the results.

Test: chemical genetic growth profiling, strain panel (AID 1159580);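 further: tested at 20 µM; growth read once vehicle control cultures reached saturation at 30 °C; 1 = growth at the plate median or of vehicle wells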
Settings: growth OD

Measured: normalized growth

N[C@@H](C(=O)O)[C@@H](O)[C@H](O)[C@H](O)CO
inactive: S. cerevisiae deletion strains, locus YJR066W, strain TOR1, stronger effect = lower value 0.985 | S. cerevisiae deletion strains, locus YJR075W, strain HOC1, stronger effect = lower value 1.02 | S. cerevisiae deletion strains, locus YKL009W, strain mrt4, stronger effect = lower value 1 | S. cerevisiae deletion strains, locus YKL068W, stronger effect = lower value 1.01 | S. cerevisiae deletion strains, locus YKL085W, strain MDH1 (second series), stronger effect = lower value 1.02 | S. cerevisiae deletion strains, locus YKL085W, strain MDH1, stronger effect = lower value 1.02 | S. cerevisiae deletion strains, locus YKL160W, strain elf1, stronger effect = lower value 1.03 | S. cerevisiae deletion strains, locus YKL190W, strain CNB1, stronger effect = lower value 1.01 | S. cerevisiae deletion strains, locus YKR001C, strain vps1, stronger effect = lower value 1.04 | S. cerevisiae deletion strains, locus YKR026C, strain gcn3, stronger effect = lower value 1.04 | S. cerevisiae deletion strains, locus YKR091W, strain srl3, stronger effect = lower value 1.02 | S. cerevisiae deletion strains, locus YLL001W, strain dnm1, stronger effect = lower value 1.03 | S. cerevisiae deletion strains, locus YLL026W, stronger effect = lower value 1.03 | S. cerevisiae deletion strains, locus YLL041C, strain sdh2, stronger effect = lower value 1.02 | S. cerevisiae deletion strains, locus YLR027C, strain aat2, stronger effect = lower value 1.02 | S. cerevisiae deletion strains, locus YLR039C, strain RIC1, stronger effect = lower value 1.1 | S. cerevisiae deletion strains, locus YLR058C, strain SHM2, stronger effect = lower value 1.01 | S. cerevisiae deletion strains, locus YLR102C, strain apc9, stronger effect = lower value 1.01 | S. cerevisiae deletion strains, locus YLR113W, strain HOG1, stronger effect = lower value 1.07 | S. cerevisiae deletion strains, locus YLR221C, strain rsa3, stronger effect = lower value 1.03 | S. cerevisiae deletion strains, locus YLR258W, strain gsy2, stronger effect = lower value 1.01 | S. cerevisiae deletion strains, locus YLR262C, strain YPT6 (second series), stronger effect = lower value 1.06 | S. cerevisiae deletion strains, locus YLR262C, strain YPT6, stronger effect = lower value 1.14 | S. cerevisiae deletion strains, locus YLR268W, strain sec22, stronger effect = lower value 1.04 | S. cerevisiae deletion strains, locus YLR320W, strain mms22, stronger effect = lower value 1.03 | S. cerevisiae deletion strains, locus YLR330W, strain CHS5, stronger effect = lower value 1.01 | S. cerevisiae deletion strains, locus YLR342W, strain FKS1 (second series), stronger effect = lower value 1.01 | S. cerevisiae deletion strains, locus YLR342W, strain FKS1, stronger effect = lower value 1.03 | S. cerevisiae deletion strains, locus YLR357W, strain rsc2, stronger effect = lower value 1.04 | S. cerevisiae deletion strains, locus YLR370C, strain arc18, stronger effect = lower value 1.02 | S. cerevisiae deletion strains, locus YLR371W, strain rom2, stronger effect = lower value 1.02 | S. cerevisiae deletion strains, locus YLR384C, strain iki3, stronger effect = lower value 1.02 | S. cerevisiae deletion strains, locus YLR418C, strain cdc73, stronger effect = lower value 1.01 | S. cerevisiae deletion strains, locus YML016C, strain PPZ1, stronger effect = lower value 1.01 | S. cerevisiae deletion strains, locus YML032C, strain rad52, stronger effect = lower value 0.989 | S. cerevisiae deletion strains, locus YML120C, strain ndi1, stronger effect = lower value 1.03 | S. cerevisiae deletion strains, locus YML124C, strain tub3, stronger effect = lower value 1.02 | S. cerevisiae deletion strains, locus YMR058W, strain fet3, stronger effect = lower value 1.03 | S. cerevisiae deletion strains, locus YMR078C, strain ctf18, stronger effect = lower value 1.03 | S. cerevisiae deletion strains, locus YMR125W, strain sto1, stronger effect = lower value 1.02 | S. cerevisiae deletion strains, locus YMR129W, stronger effect = lower value 1.03 | S. cerevisiae deletion strains, locus YMR205C, strain PFK2, stronger effect = lower value 1.03 | S. cerevisiae deletion strains, locus YMR223W, strain ubp8, stronger effect = lower value 1.01 | S. cerevisiae deletion strains, locus YMR231W, strain pep5, stronger effect = lower value 1 | S. cerevisiae deletion strains, locus YMR307W, strain GAS1, stronger effect = lower value 0.992 | S. cerevisiae deletion strains, locus YNL067W, strain RPL9B, stronger effect = lower value 1.01 | S. cerevisiae deletion strains, locus YNL071W, strain lat1, stronger effect = lower value 1.03 | S. cerevisiae deletion strains, locus YNL153C, strain GIM3, stronger effect = lower value 1.01 | S. cerevisiae deletion strains, locus YNL183C, strain NPR1, stronger effect = lower value 0.989 | S. cerevisiae deletion strains, locus YNL209W, strain ssb2, stronger effect = lower value 1.02 | S. cerevisiae deletion strains, locus YNL233W, strain BNI4, stronger effect = lower value 1.02 | S. cerevisiae deletion strains, locus YNL248C, strain rpa49, stronger effect = lower value 1.04 | S. cerevisiae deletion strains, locus YNL250W, strain rad50, stronger effect = lower value 1.03 | S. cerevisiae deletion strains, locus YNL271C, strain bni1, stronger effect = lower value 1.03 | S. cerevisiae deletion strains, locus YNL298W, strain CLA4, stronger effect = lower value 1.02 | S. cerevisiae deletion strains, locus YNL307C, strain MCK1, stronger effect = lower value 1.02 | S. cerevisiae deletion strains, locus YNL322C, strain KRE1 (second series), stronger effect = lower value 1.03 | S. cerevisiae deletion strains, locus YNR049C, strain mso1, stronger effect = lower value 1.04 | S. cerevisiae deletion strains, locus YNR052C, strain pop2, stronger effect = lower value 1.01 | S. cerevisiae deletion strains, locus YOL006C, strain TOP1, stronger effect = lower value 1.06 | S. cerevisiae deletion strains, locus YOL012C, strain htz1 0.92 | S. cerevisiae deletion strains, locus YOL147C, strain pex11, stronger effect = lower value 1.01 | S. cerevisiae deletion strains, locus YOR001W, strain rrp6, stronger effect = lower value 1.05 | S. cerevisiae deletion strains, locus YOR061W, strain CKA2, stronger effect = lower value 1.02 | S. cerevisiae deletion strains, locus YOR069W, strain VPS5, stronger effect = lower value 1.01 | S. cerevisiae deletion strains, locus YOR070C, strain gyp1, stronger effect = lower value 1.02 | S. cerevisiae deletion strains, locus YOR080W, strain dia2, stronger effect = lower value 1.04 | S. cerevisiae deletion strains, locus YOR083W, strain WHI5, stronger effect = lower value 1.02 | S. cerevisiae deletion strains, locus YOR106W, strain vam3, stronger effect = lower value 1.07 | S. cerevisiae deletion strains, locus YOR136W, strain idh2, stronger effect = lower value 1.02 | S. cerevisiae deletion strains, locus YOR144C, strain elg1, stronger effect = lower value 1.01 | S. cerevisiae deletion strains, locus YOR184W, strain ser1, stronger effect = lower value 1.03 | S. cerevisiae deletion strains, locus YOR231W, strain MKK1, stronger effect = lower value 1.08 | S. cerevisiae deletion strains, locus YOR265W, strain rbl2, stronger effect = lower value 1.02 | S. cerevisiae deletion strains, locus YOR270C, strain vph1, stronger effect = lower value 1.12 | S. cerevisiae deletion strains, locus YOR290C, strain snf2, stronger effect = lower value 1.02 | S. cerevisiae deletion strains, locus YOR316C, strain cot1, stronger effect = lower value 1.02 | S. cerevisiae deletion strains, locus YPL051W, strain arl3, stronger effect = lower value 1.02 | S. cerevisiae deletion strains, locus YPL055C, strain LGE1, stronger effect = lower value 1.02 | S. cerevisiae deletion strains, locus YPL078C, strain atp4, stronger effect = lower value 1.01 | S. cerevisiae deletion strains, locus YPL106C, strain sse1, stronger effect = lower value 1.01 | S. cerevisiae deletion strains, locus YPL240C, strain hsp82, stronger effect = lower value 1.02 | S. cerevisiae deletion strains, locus YPL256C, strain CLN2, stronger effect = lower value 1.03 | S. cerevisiae deletion strains, locus YPR119W, strain clb2, stronger effect = lower value 1.02 | S. cerevisiae deletion strains, locus YPR141C, strain kar3, stronger effect = lower value 1.02 | S. cerevisiae deletion strains, locus YPR163C, strain tif3, stronger effect = lower value 1.03 | S. cerevisiae deletion strains, locus YPR167C, strain met16, stronger effect = lower value 1.02 | S. cerevisiae deletion strains, strain wtn01, stronger effect = lower value 1.05 | S. cerevisiae strains, strain wild type, stronger effect = lower value 1.01
